Hits are enriched below; roughly 15% of the tested compounds scored in any of these assays.
DT40 TDP1 CPT: growth inhibition of DT40 Tdp1-/-;hTDP1 cells with camptothecin (screen for TDP1 inhibitors). chicken DT40 Tdp1-/-;hTDP1 cells + 20 nM CPT, ATP luminescence, 48 h. Potency, µM (series often up to 46.2 µM), for the others: at the highest dose activity change, negative = growth inhibition, usual class: inhibitors. actives 12% (n = 420,000). AID 686979; further: nearly all actives have a fitted effect of over 55% in size
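Chicken DT40 Tdp1-/- cells stably complemented with human TDP1 were seeded at 400 cells/well in medium containing 20 nM camptothecin, exposed to pin-transferred compounds, and grown at 37 °C for at least 48 hr. Viability was read as ATP luminescence.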
ELG1 DNA repair: ELG1-dependent DNA repair inhibition | actives 2.3% (n = 330,000) | HEK293T ELG1-luciferase reporter, luminescence, 16 h; DNA damage induced by 5-fluorouridine | AID 504467 | Potency, µM (highest dose often 46.1 µM), without a hit: at the top dose activity change, negative = inhibition, hits mostly inhibitors; further: nearly all actives have a fitted effect of over 55% in size
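Quantitative HTS, concentration-response format. 2,000 cells/well co-treated with 5-fluorouridine and compound, 16 hr in 5% CO2 at 37 °C; ONE-Glo luminescence read after 30 min.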
TDP1 cell noCPT: qHTS for Inhibitors of human tyrosyl-DNA phosphodiesterase 1 (TDP1): qHTS in cells in absence of CPT; actives 15% (n = 420,000); DT40 Tdp1-/- hTDP1 cells, no CPT, ATP luminescence, 48 h; Potency, µM (top dose mostly 46.2 µM), without a hit: top-dose activity change, negative = growth inhibition, most hits filed as inhibitors; further: nearly all actives have a fitted effect of over 55% in size
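Chicken DT40 Tdp1-/- cells stably complemented with human TDP1 were seeded at 400 cells/well with DMSO in place of 20 nM camptothecin. After compound pinning, cells grew at least 48 hr at 37 °C; viability read by CellTiter-Glo luminescence.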
ALOX12 inh: blocks human arachidonate 12S-lipoxygenase; AID 1671190; actives 1.1% (n = 580,000); Potency, µM (titrated, usually from 108 µM), for the others: at the top dose activity change, negative = inhibition, most hits filed as inhibitors; purified 12hLO, xylenol orange hydroperoxide absorbance; P18054
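Purified human 12hLO at 150 nM in 25 mM Hepes, 0.01% Triton X-100, pH 7.0, preincubated 15 min at room temperature with compound. Reaction started with 40 uM arachidonic acid, 30 min at room temperature. Hydroperoxide measured by Fe-xylenol orange, 573/405 nm absorbance ratio.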
VP16 counter: inhibits Gal4-VP16 luciferase reporter, ROR gamma counter-screen; Drosophila S2 Gal4-VP16 UAS-luciferase, luminescence, 20 h; Potency, µM (doses to about 53.6 µM), for the others: at the highest dose activity, negative = inhibition, usual class: inhibitors; actives 3.5% (n = 310,000);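 further: Gal4-VP16 expression switched on by copper sulfate through the metallothionein promoter; nearly all actives have a fitted effect of over 50% in size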
RORg inh: blocks mouse ROR gamma transcriptional activity | P51450 | Drosophila S2 Gal4-RORgamma UAS-luciferase reporter, 20 h | Potency, µM (top dose mostly 53.6 µM), for the others: top-dose activity change, negative = inhibition, usual class: inhibitors | actives 5.4% (n = 310,000); further: nearly all actives have a fitted effect of over 60% in size
Target sequence (P51450 whole entry, looked up, the tested form may be a part): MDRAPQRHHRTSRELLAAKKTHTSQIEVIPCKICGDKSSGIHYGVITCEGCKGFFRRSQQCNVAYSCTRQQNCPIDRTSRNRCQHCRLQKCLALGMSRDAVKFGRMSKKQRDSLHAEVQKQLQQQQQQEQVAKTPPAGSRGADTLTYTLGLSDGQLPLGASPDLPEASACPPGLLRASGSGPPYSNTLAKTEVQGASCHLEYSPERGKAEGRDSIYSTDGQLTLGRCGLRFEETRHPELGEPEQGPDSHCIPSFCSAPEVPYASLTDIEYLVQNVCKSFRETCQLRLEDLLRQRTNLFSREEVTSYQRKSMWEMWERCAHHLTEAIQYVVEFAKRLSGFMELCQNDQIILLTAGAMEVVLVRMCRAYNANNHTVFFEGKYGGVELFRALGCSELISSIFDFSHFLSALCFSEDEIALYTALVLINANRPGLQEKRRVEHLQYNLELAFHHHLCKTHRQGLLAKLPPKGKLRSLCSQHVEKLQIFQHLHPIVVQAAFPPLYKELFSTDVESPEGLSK
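Read-out: Photinus luciferase luminescence; inhibitors lower reporter signal. Insect Schneider cells with Gal4-ROR gamma fusion under metallothionein promoter, UAS reporter; 700 uM final copper sulfate induction, 20 hr, ambient temperature.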
An asterisk follows results filed as active; ? = inconclusive; / = no result shown; ! = not active in a repeat; [ ] = another dose, or the depositor's remark. The call rests on the fitted dose curve; in most records, active means well fitted curve in the direction sought with a large enough effect; inconclusive means small, poorly fitted or top-dose-only effect, or another doubt; inactive means no such curve, though single readings can be large; an effect the other way counts as inactive or inconclusive. On the % scale 0 is the no-effect control and ±100 the full control effect; potency means the concentration at half of the fitted maximal effect.

SMILES	DT40 TDP1 CPT	ELG1 DNA repair	TDP1 cell noCPT	ALOX12 inh	VP16 counter	RORg inh
c1ccc(C(c2ccccc2)c2noc(CN3CCC(c4ccncc4)CC3)n2)cc1	20.6µM*	-8.7%	?	5.1%	3.3%	-18.0%
O=C(NC(C1CC1)C1CC1)c1cccnc1	/	/	/	6.1%	/	/
COc1ccc(-c2nn(-c3ccccc3)cc2CO)cc1	-23.8%	?	?	0.0%	?	?
CC(C)S(=O)(=O)N1CC(n2cc(C(=O)NCc3ccccc3)nn2)C1	/	/	/	-4.0%	/	/
CN(CC(=O)NC(=O)NCc1ccccc1)CC(=O)Nc1ccc(Cl)c(Cl)c1	25.9µM*	18.3µM*	?	185.7%	/	/
O=C(CCCN1C(=O)/C(=C/c2ccccc2OC(F)F)SC1=S)Nc1cccnc1	25.9µM*	20.6µM*	13µM*	-21.5%	/	/
CCOC(=O)C1CCN(C(=O)c2ccc3c(c2)N(CC)C2CCCCCN2C3=O)CC1 (stereo not drawn)	/	/	/	27.1%	/	/
COc1cc(/C=C2/SC(=S)NC2=O)ccc1OS(=O)(=O)c1ccc(C)cc1	?	?	14.6µM*	/	?	?
CCc1ccc(C2Sc3ccccc3NC3=C2C(=O)c2ccccc23)cc1 (stereo not drawn)	16.4µM*	/	?	?	/	/
CC(=O)/C(=N\Nc1ccccc1Cl)Sc1nnc(-c2ccccc2)n1-c1ccccc1	-25.7%	-19.0%	?	?	?	10µM*
CNC(=S)Nc1sc2c(c1C(=O)OC)CCC2	-1.2%	4.9%	?	?	?	1.26µM*
Cc1nc(SCC(=O)NCC2CCCO2)c2c3c(sc2n1)CCCC3 (stereo not drawn)	?	2.3%	?	33.0%	12.6µM*	3.55µM*
COc1ccccc1-c1cc(N2CCOCC2=O)c2cncn2c1	/	/	/	-9.7%[176 µM]	/	/
COC(=O)c1c(-c2ccccc2)c(-c2ccccc2)nn(C)c1=O	?	-4.4%	?	-9.8%	5.7%	9.7%
O=C(Nc1ccccc1)c1nc2ccccc2s1	-20.9%	?	-25.8%	-7.1%	-26.4%	-32.1%
CCc1ccc(OCCNC(=O)c2ccccc2SCc2ccccc2)cc1	?	-7.0%	20.6µM*	23.6%	-3.5%	34.0%
COCc1cc(/C=N\NC(=O)COc2ccccc2)ccc1OC	-1.6%	-2.7%	-22.8%	-18.6%	12.3%	7.8%
CNC(=O)c1ccc(-c2nc(CN3CCN(C(=O)Nc4ccc(C)cc4Cl)CC3)c(C)o2)cc1	/	/	/	4.7%	/	/
CC12CC3CC(C)(C1)CC(NCc1ccccn1)(C3)C2	/	/	/	-4.2%	/	/
Cc1ccccc1NC(=O)C(C)N1CCC(C(=O)NCc2ccccc2)CC1 (stereo not drawn)	/	/	/	12.1%	/	/
COc1ccccc1-c1nnc(NC(=O)c2ccccc2F)o1	?	13.5%	?	23.1%	2.82µM*	2µM*
COC(=O)[C@@H]1Cc2ncn(Cc3ccc(Cl)cc3)c2CN1C(=O)c1cccs1	/	/	/	6.5%[176 µM]	/	/
CCCN1CCCC12Cc1ccccc1CN(C(=O)c1c(C)noc1C)C2 (stereo not drawn)	/	/	/	1.2%[6.33 µM]	/	/
COC1C(C2COC3(CCCCC3)O2)OC2OC3(CCCCC3)OC21 (stereo not drawn)	/	/	/	13.5%	/	/
CCN(N=O)c1ccc(/C=C/c2ccnc3ccccc23)cc1	6.31µM*	/	6.31µM*	/	/	/
SMILES	DT40 TDP1 CPT	ELG1 DNA repair	TDP1 cell noCPT	ALOX12 inh	VP16 counter	RORg inh
CN1C(C(=O)c2ccccc2)=C(N)c2ccccc2S1(=O)=O	-17.4%	?	6.7%	-6.1%	0.7%	-17.9%
O=C(CN1CCN(S(=O)(=O)c2ccc(F)cc2)CC1)c1ccc(O)c(O)c1	?	?	23.1µM*	?	4.5%	-18.6%
CC(C)(C)c1ccc(C(=O)NCC(=O)N2CCCC2)cc1	13.8%	?	-8.7%	15.7%	?	20.7%
CCOC(=O)N1CCN(C(=O)C[C@@H]2C[C@@]3(C(=O)OCC)CCC=C3N(Cc3cccc4ccccc34)C2=O)CC1	?	/	16.4µM*	?	/	/
O=C1NC(=S)S/C1=C\c1coc2ccc(O)cc2c1=O	-2.0%	?	15.5%	?	2.6%	13.3%
Cc1sc2ccn(Cc3ccc(F)cc3)c(=O)c2c1C(=O)NCc1cccs1	/	/	/	27.3%	/	/
CC(Oc1cccc(Cl)c1)C(=O)NCc1ccc(S(N)(=O)=O)cc1 (stereo not drawn)	?	-2.9%	25.9µM*	-5.4%	-0.1%	1.0%
Cc1nn(-c2ccc(C(=O)O)cc2)c(N)c1-c1ccccc1	1.3%	?	?	-12.5%	?	10µM*
CC(C)=CCN1CCN(CCO)CC1	/	/	/	16.6%	/	/
CCc1sc(Nc2cccc(C)c2)nc1-c1cc2cccc(OC)c2oc1=O	?	/	20.6µM*	-21.5%	/	/
COc1ccc(OCC(=O)Sc2ccc(C)cc2)cc1	?	-18.0%	23.1µM*	-22.8%	0.7%	3.16µM*
CCN1CCN(Cc2cc(=O)oc3cc(O)c(Cl)cc23)CC1	/	/	/	1.8%	/	/
COc1c(C)cc(C(=O)C2CCCN(S(=O)(=O)N(C)C)C2)cc1C (stereo not drawn)	?	0.0%	13µM*	3.2%	5.7%	6.2%
O=C(NCc1ccc(Cl)cc1)N(Cc1ccco1)Cc1cccs1	/	/	/	-2.5%	/	/
O=C(Nc1c(C(=O)Nc2ccc(F)cc2)oc2ccccc12)c1ccccc1F	?	/	20.6µM*	0.0%	/	/
CNCCC(Oc1ccccc1OC)c1ccccc1 (stereo not drawn)	13µM*!	/	23.1µM*!	6.3%	-0.2%	9.0%
Cc1ccc(S(=O)(=O)CC(=O)Nc2nnc(C(C)(C)C)s2)cc1	7.3%	-0.1%	-0.5%	?	-11.4%	3.0%
CN(Cc1ccon1)Cc1cc2n(n1)CCN(C(=O)c1ncoc1C1CC1)C2	/	/	/	-22.3%	/	/
C=CCn1c(SCC(=O)Nc2ccc(NC(=O)c3ccco3)c(OC)c2)nnc1-c1ccncc1	-28.0%	-8.2%	-28.9%	0.0%	0.4%	6.4%
CCC(O)(CC)C(=O)N/N=C/c1cc(Br)cc(Br)c1O	20.6µM*	23.1µM*	14.6µM*	-17.4%	3.16µM*	0.794µM*
CCCc1cc(=O)oc2cc(OCC(=O)c3ccc(OC)cc3)ccc12	/	/	/	-2.7%	/	/
CCOC(=O)N1CCN(C(=O)COc2ccc(S(=O)(=O)Nc3ccc(OCC)cc3)cc2)CC1	?	?	23.1µM*	27.5%	-0.2%[0.365 µM]	?
CCOC(=O)c1cccc(NC(=O)c2ccc(-n3cnc(NC(=O)C(C)C)c3)cc2)c1	/	/	/	-20.8%	/	/
